In all, about 3,200 compounds went through this assay and about 75 (2%) showed an effect of 50% or more. The list comes from a sample in which strong results are over-represented; it also holds similar structures and randomly drawn compounds.
test system: T1, S. aureus MSSA476; set-up: species or system S. aureus MSSA476 (TSB) or V. cholerae SAD30 (LB); 384-well bacterial growth screen at 25 uM, OD600 relative to DMSO control; conditions: relative growth, OD600, TSB; 25 µM; inhibitor
T1 construct: MSSA476

| SMILES | % of control remaining [%] |
| --- | --- |
| C=CC(=O)NCC1(S(=O)(=O)CC)CC1 [3-O13, N-{[1-(ethanesulfonyl)cyclopropyl]methyl}prop-2-enamide] | 91.2495 |
| N#CC(=Cc1cccc(Cl)c1Cl)C(=O)NCc1ccccc1 [8-L04, N-benzyl-2-cyano-3-(2,3-dichlorophenyl)prop-2-enamide] | -0.332 |
| CN1C=CC(=C(C#N)C(=O)CCl)C=C1 [10-G21, 4-chloro-2-(1-methyl-1,4-dihydropyridin-4-ylidene)-3-oxobutanenitrile] | 112.5 |
| c1ccc(CSSCc2ccccc2)cc1 [10-O21, [(benzyldisulfanyl)methyl]benzene] | 113.125 |
| O=C(CCl)c1ccc(C(F)(F)F)cc1 [10-B10, 2-chloro-1-[4-(trifluoromethyl)phenyl]ethan-1-one] | 135.938 |
| Cc1cc(C(=O)CCl)c(C)n1-c1cc(Cl)cc(Cl)c1 [10-I04, 2-chloro-1-[1-(3,5-dichlorophenyl)-2,5-dimethyl-1H-pyrrol-3-yl]ethan-1-one] | 0 |
| COc1cc(NC(=O)C(C)Cl)cc(OC)c1 (stereo not shown) [4-I04, 2-chloro-N-(3,5-dimethoxyphenyl)propanamide] | 105.574 |
| CC(O)=C(C#N)C(=O)Nc1ccc(-c2ccccc2Cl)c(Cl)c1 [9-L22, 2-cyano-N-{2,2'-dichloro-[1,1'-biphenyl]-4-yl}-3-hydroxybut-2-enamide] | 33.2584 |
| CC(Cl)C(=O)N(C)C1CCN(c2ccccn2)CC1 (stereo not shown) [6-J20, 2-chloro-N-methyl-N-[1-(pyridin-2-yl)piperidin-4-yl]propanamide] | 95.6098 |
| O=C(CCl)Cc1ccc(Cl)c(Cl)c1 [10-E15, 1-chloro-3-(3,4-dichlorophenyl)propan-2-one] | 111.25 |
| CC(Cl)C(=O)Nc1sc(-c2ccccc2)cc1C(N)=O (stereo not shown) [4-H13, 2-(2-chloropropanamido)-5-phenylthiophene-3-carboxamide] | 58.3135 |
| Cc1ccccc1NC(=O)C(C#N)=Cc1ccc2c(c1)OCCO2 [8-J03, 2-cyano-3-(2,3-dihydro-1,4-benzodioxin-6-yl)-N-(2-methylphenyl)prop-2-enamide] | 129.461 |
| Cn1cc(C(=O)CCl)nn1 [10-M19, 2-chloro-1-(1-methyl-1H-1,2,3-triazol-4-yl)ethan-1-one] | 87.5 |
| C=CC(=O)Nc1cc(NC(=O)C2CCC2)ccc1F [2-E10, N-[4-fluoro-3-(prop-2-enamido)phenyl]cyclobutanecarboxamide] | 111.749 |
| CC(=O)NCc1ccc(C2CCCN2C(=O)CCl)o1 (stereo not shown) [5-P13, N-({5-[1-(2-chloroacetyl)pyrrolidin-2-yl]furan-2-yl}methyl)acetamide] | 100.182 |
| Cc1ccc(C)c(NC(=O)C(C#N)=Cc2ccc3c(c2)OCCO3)c1 [8-L11, 2-cyano-3-(2,3-dihydro-1,4-benzodioxin-6-yl)-N-(2,5-dimethylphenyl)prop-2-enamide] | 108.216 |
| COc1ccccc1NC(=O)C(C#N)=Cc1ccc(C)s1 [8-B15, 2-cyano-N-(2-methoxyphenyl)-3-(5-methylthiophen-2-yl)prop-2-enamide] | 118.838 |
| CC1CSc2ccc(Cl)cc2N(C(=O)CCl)C1 (stereo not shown) [5-J05, 2-chloro-1-(7-chloro-3-methyl-2,3,4,5-tetrahydro-1,5-benzothiazepin-5-yl)ethan-1-one] | 95.4463 |
| CC(Cl)C(=O)N1CCCC(NS(=O)(=O)c2cccc(F)c2)C1 (stereo not shown) [7-C13, N-[1-(2-chloropropanoyl)piperidin-3-yl]-3-fluorobenzene-1-sulfonamide] | 102.355 |
| O=C(CCl)N1N=C(c2ccco2)CC1c1cccc(Cl)c1 (stereo not shown) [5-M17, 2-chloro-1-[5-(3-chlorophenyl)-3-(furan-2-yl)-4,5-dihydro-1H-pyrazol-1-yl]ethan-1-one] | 81.9672 |
| O=C(CCl)NCC(=O)Nc1nccs1 [5-G22, 2-chloro-N-{[(1,3-thiazol-2-yl)carbamoyl]methyl}acetamide] | 86.3388 |
| CCOc1ccccc1NC(=O)C(C)Cl (stereo not shown) [6-M10, 2-chloro-N-(2-ethoxyphenyl)propanamide] | 106.195 |
| CN(C(=O)CCl)C(c1ccc(Cl)cc1)C(F)(F)F (stereo not shown) [7-J16, 2-chloro-N-[1-(4-chlorophenyl)-2,2,2-trifluoroethyl]-N-methylacetamide] | 101.413 |

| SMILES | % of control remaining [%] |
| --- | --- |
| N#CC(=Cc1ccc([N+](=O)[O-])c(Cl)c1)C(=O)NC1CCCCC1 [8-B08, 3-(3-chloro-4-nitrophenyl)-2-cyano-N-cyclohexylprop-2-enamide] | 29.8755 |
| N#CC(C(=O)CCl)=C1NC(=O)c2ccccc2N1 [10-P14, 4-chloro-3-oxo-2-(4-oxo-1,2,3,4-tetrahydroquinazolin-2-ylidene)butanenitrile] | 93.75 |
| Cc1cccc(-n2c(C)cc(C(=O)CCl)c2C)c1 [10-A22, 2-chloro-1-[2,5-dimethyl-1-(3-methylphenyl)-1H-pyrrol-3-yl]ethan-1-one] | 138.438 |
| N#CC(=Cc1cc2ccccc2o1)C(=O)NCc1ccco1 [9-O08, 3-(1-benzofuran-2-yl)-2-cyano-N-[(furan-2-yl)methyl]prop-2-enamide] | 115.056 |
| O=C(CCl)c1cn(-c2cccc(C(F)(F)F)c2)nn1 [10-C09, 2-chloro-1-{1-[3-(trifluoromethyl)phenyl]-1H-1,2,3-triazol-4-yl}ethan-1-one] | -0.3125 |
| O=C(CCl)c1sccc1Cl [10-K11, 2-chloro-1-(3-chlorothiophen-2-yl)ethan-1-one] | 10.3125 |
| N#CC(C(=O)CCl)=C1Nc2ccccc2S1 [10-J04, 4-chloro-2-(2,3-dihydro-1,3-benzothiazol-2-ylidene)-3-oxobutanenitrile] | 43.75 |
| C=CC(=O)NCc1cc(Cl)cc(S(C)(=O)=O)c1 [3-N15, N-[(3-chloro-5-methanesulfonylphenyl)methyl]prop-2-enamide] | 97.5185 |
| O=C(O)c1coc(C(=O)CCl)c1 [10-B07, 5-(2-chloroacetyl)furan-3-carboxylic acid] | 79.6875 |
| O=C1C=CC(=O)N1CCc1ccccc1F [10-G03, 1-[2-(2-fluorophenyl)ethyl]-2,5-dihydro-1H-pyrrole-2,5-dione] | 4.375 |
| Cc1cc(C(=O)CCl)c(C)n1-c1ccc(Cl)cc1 [10-H18, 2-chloro-1-[1-(4-chlorophenyl)-2,5-dimethyl-1H-pyrrol-3-yl]ethan-1-one] | -0.625 |
| C=CC(=O)N1CCCCC1c1noc(C2CC2)n1 (stereo not shown) [3-K12, 1-[2-(5-cyclopropyl-1,2,4-oxadiazol-3-yl)piperidin-1-yl]prop-2-en-1-one] | 93.3391 |
| O=C(CCl)c1ccc2c(c1)CCN(C(=O)C(F)(F)F)C2 [10-E09, 1-[6-(2-chloroacetyl)-1,2,3,4-tetrahydroisoquinolin-2-yl]-2,2,2-trifluoroethan-1-one] | 20.625 |
| COc1ccc(N2C(=O)C=CC2=O)c(OC)c1 [10-J15, 1-(2,4-dimethoxyphenyl)-2,5-dihydro-1H-pyrrole-2,5-dione] | 121.875 |
| CCC(c1cc(Cl)cc(Cl)c1)N(C)C(=O)CCl (stereo not shown) [7-L10, 2-chloro-N-[1-(3,5-dichlorophenyl)propyl]-N-methylacetamide] | 75.0392 |
| COc1cc(Cl)c(C)cc1N1C(=O)C=CC1=O [10-B15, 1-(4-chloro-2-methoxy-5-methylphenyl)-2,5-dihydro-1H-pyrrole-2,5-dione] | 91.875 |
| COc1ccc(CNC(=O)CCl)cc1OC [5-O11, 2-chloro-N-[(3,4-dimethoxyphenyl)methyl]acetamide] | 81.6029 |
| C=CC(=O)NCc1ccc(C(=O)N2CCCOC(C)(C)C2)cc1 [3-N06, N-{[4-(2,2-dimethyl-1,4-oxazepane-4-carbonyl)phenyl]methyl}prop-2-enamide] | 118.764 |
| CCN(CC(=O)NC1CCS(=O)(=O)C1)C(=O)CCl (stereo not drawn) [4-I19, 2-chloro-N-{[(1,1-dioxo-1lambda6-thiolan-3-yl)carbamoyl]methyl}-N-ethylacetamide] | 127.68 |
| Cc1cc(C(=O)CCl)c(C)n1-c1ccc(OC(F)(F)F)cc1 [10-G04, 2-chloro-1-{2,5-dimethyl-1-[4-(trifluoromethoxy)phenyl]-1H-pyrrol-3-yl}ethan-1-one] | 115.313 |
| CC(C)C(=O)Nc1ccc(C(=O)C(C)Cl)cc1 (stereo not shown) [10-E08, N-[4-(2-chloropropanoyl)phenyl]-2-methylpropanamide] | 106.875 |
| Cl.O=C(CCl)NCC(c1ccccc1Cl)N1CCCC1 (stereo not drawn) [6-G17, 2-chloro-N-[2-(2-chlorophenyl)-2-(pyrrolidin-1-yl)ethyl]acetamide hydrochloride] | 101.415 |
| CC(C)NC(=O)C(C#N)=Cc1cccc2ccccc12 [8-P06, 2-cyano-3-(naphthalen-1-yl)-N-(propan-2-yl)prop-2-enamide] | 127.801 |

Source: paper PMC11995724, “Antibiotic target discovery by integrated phenotypic and activity-based profiling of electrophilic fragments” (Cell chemical biology, 2025)
